High-throughput results: PubChem, Broad Institute
miR122 inh – raises miR-122 sensor activity in Huh7 cells; Huh7 psiCHECK-miR122 Renilla luciferase sensor, 48 h; activation, % at 12.5 µM; 340,000 compounds, 0.14% hits; AID 623901;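 active = mean activation of 30% or more, with every replicate also reaching 30%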;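 note: 0% = median of neutral control wells and 100% = median of positive control wells; higher luciferase signal means stronger suppression of miR-122 activity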
* = called active by the depositor. Shown is part of a subset that was picked to be rich in hits.

SMILES	miR122 inh
COc1ccc(C(=O)N2C[C@H]3[C@@H](c4ccccc42)[C@@H](CO)N3C(=O)c2ccc(F)cc2)cc1	-92
CCC(=O)Nc1ccc2c(c1)OC[C@H](C)NC[C@@H](C)[C@@H](OC)CN(C)C2=O	-7
CCCNC(=O)N(C)C[C@@H]1Oc2ncc(C#C[C@@H](C)O)cc2C(=O)N([C@H](C)CO)C[C@H]1C	3
CN1C(=O)c2cc(NC(=O)Cc3ccccc3)ccc2OC[C@@H]2O[C@H](CC(=O)NC3CCC3)CC[C@@H]21	-125
C[C@H](CO)N1C[C@H](C)[C@@H](CN(C)C(=O)CN(C)C)Oc2cc(-c3ccccc3)ccc2S1(=O)=O	-3
C[C@@H]1CN([C@H](C)CO)C(=O)c2cc(C#Cc3ccccn3)cnc2O[C@@H]1CN(C)C(=O)CCN1CCCCC1	1
CO[C@H]1CN(C)C(=O)c2cc(NC(=O)c3ccc(F)cc3)ccc2OC[C@@H](C)N(C)C[C@@H]1C	-1
CO[C@@H]1CN(C)C(=O)c2cc(NS(=O)(=O)CC(F)(F)F)ccc2OC[C@@H](C)N(C)C[C@H]1C	-5
CO[C@H]1CN(C)C(=O)c2cc(NC(=O)c3nc4ccccc4s3)ccc2OC[C@@H](C)N(Cc2ccncc2)C[C@H]1C	-2
COc1cccc(NC(=O)N(C)C[C@@H]2Oc3cc(C#Cc4ccccc4)ccc3S(=O)(=O)N([C@H](C)CO)C[C@H]2C)c1	2
CCC(=O)N1C[C@@H](C)[C@H](OC)CN(C)C(=O)c2ccc(NC(=O)C3CCCCC3)cc2OC[C@@H]1C	2
COc1ccccc1CNC(=O)C[C@H]1CC[C@H]2[C@@H](COc3ccc(NS(=O)(=O)c4ccc(C)cc4)cc3C(=O)N2C)O1	-807
CCC(=O)Nc1ccc2c(c1)C(=O)N(C)C[C@@H](OC)[C@H](C)CN(Cc1ccccc1OC)[C@H](C)CO2	-40
COc1ccc(C(=O)C2CCCN(Cc3cccn3-c3ccccn3)C2)c(OC)c1 (stereo not drawn)	60*
CCC(=O)Nc1ccc2c(c1)OC[C@H](C)N(C(=O)c1ccccc1F)C[C@H](C)[C@@H](OC)CN(C)C2=O	2
CCCNC(=O)C[C@@H]1CC[C@H]2[C@H](COc3ccc(NC(=O)c4ccc5c(c4)OCO5)cc3C(=O)N2C)O1	-102
Cc1oc(-c2ccc(Cl)cc2)nc1CN1CCCC(C(=O)NCc2ccco2)C1 (stereo not drawn)	39*
C[C@H](CO)N1C[C@H](C)[C@@H](CN(C)S(C)(=O)=O)Oc2ncc(C#CC3(O)CCCC3)cc2C1=O	6
O=C(NC(Nc1ncc(S(=O)(=O)c2ccc([N+](=O)[O-])cc2)s1)(C(F)(F)F)C(F)(F)F)c1ccc(Cl)cc1	44*
COCC(=O)N(C)C[C@H]1Oc2cc(-c3ccc(C#N)cc3)ccc2S(=O)(=O)N([C@H](C)CO)C[C@H]1C	59*
C[C@@H]1CN([C@H](C)CO)C(=O)c2cc(-c3ccc(F)cc3)cnc2O[C@H]1CN(C)C(=O)c1ccccn1	6
CC(=O)N(C)C[C@H]1Oc2cc(C#C[C@H](C)O)ccc2S(=O)(=O)N([C@@H](C)CO)C[C@H]1C	5
CC(C)C#Cc1ccc2c(c1)O[C@@H](CN(C)Cc1ccccn1)[C@H](C)CN([C@@H](C)CO)S2(=O)=O	1
C[C@@H]1CN([C@H](C)CO)S(=O)(=O)c2ccc(-c3ccncc3)cc2O[C@H]1CN(C)Cc1ccccn1	-3
CCCN1C[C@@H](C)[C@@H](OC)CN(C)C(=O)c2ccc(NC(=O)COC)cc2OC[C@H]1C	3
SMILES	miR122 inh
C[C@H]1CN([C@@H](C)CO)C(=O)c2cc(-c3cccnc3)cnc2O[C@@H]1CN(C)S(C)(=O)=O	-18
C[C@@H]1CN([C@H](C)CO)C(=O)c2cc(-c3cccc(F)c3)cnc2O[C@@H]1CN(C)C(=O)c1ccccn1	0
CCCNC(=O)N1C[C@H](C)[C@@H](OC)CN(C)C(=O)c2cc(NS(=O)(=O)CC)ccc2OC[C@@H]1C	2
COc1cccc(NC(=O)N(C)C[C@H]2Oc3cc(-c4cccc(C(=O)N(C)C)c4)ccc3S(=O)(=O)N([C@H](C)CO)C[C@H]2C)c1	-5
C[C@H]1CN([C@@H](C)CO)S(=O)(=O)c2ccc(C#Cc3ccccc3)cc2O[C@H]1CN(C)C(=O)Nc1ccc2c(c1)OCO2	-3
CC(C)C#Cc1ccc2c(c1)O[C@H](CN(C)Cc1ccccn1)[C@@H](C)CN([C@@H](C)CO)S2(=O)=O	-16
O=C(c1cccc(F)c1)N1C[C@H]2[C@@H](c3ccccc31)[C@@H](CO)N2C(=O)c1ccc(F)cc1	-192
COc1cccc(NC(=O)N(C)C[C@H]2Oc3ncc(C#Cc4ccccc4)cc3C(=O)N([C@@H](C)CO)C[C@H]2C)c1	5
COc1ccc(NC(C)=O)cc1S(=O)(=O)Nc1ccc(S(=O)(=O)N2CCCCC2)cc1	-126
Cc1ccc(S(=O)(=O)NCCN2CCOCC2)c(C)c1C	-92
C[C@H](CO)N1C[C@H](C)[C@@H](CN(C)C(=O)c2ccccc2)Oc2cc(-c3cccc(C#N)c3)ccc2S1(=O)=O	-9
O=C(N[C@H]1CC[C@H](CCn2cc(C3(O)CCCC3)nn2)O[C@H]1CO)c1ccccc1F	42*
